Records with an inconclusive call do not appear. Calls of active or inactive are those of the source. The call rests on the fitted dose curve; in most records, active means well fitted curve in the direction sought with a large enough effect in the repeat runs; inconclusive means weak or mixed curves; inactive means no such curve, though single readings can be large; an effect the other way counts as inactive or inconclusive.
Columns and labels:
[1] = qHTS RealTime-Glo MT Cell Viability Assay in HepG2 cells - 40 hour (AID 1224870); conditions: RealTime-Glo luminescence; series mostly up to 76.8 µM; further: nearly all actives have a fitted effect of over 50% in size
Method in brief: (§1)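 Real-time viability: cells seeded at 600 per well together with NanoLuc and cell-permeant prosubstrate, compounds added after 5 h incubation. Luminescence tracked at 0, 8, 16, 24, 32 and 40 h of exposure.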

[2] = A CellTox Green Cytotoxicity Assay to monitor cytotoxicity in HEK293 cells - 40 hour (AID 1224871); conditions: CellTox Green fluorescence; series mostly up to 35.3 µM; further: nearly all actives have a fitted effect of over 45% in size
Method in brief: (§2)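 Fluorescence intensity, read at 0, 8, 16, 24, 32 and 40 h of compound treatment, reflected dye binding to DNA of dead HEK293 cells; compounds (23 nL, DMSO) were added 5 h after plating cells with reagent.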

[3] = qHTS RealTime-Glo MT Cell Viability Assay in HEK293 cells - 16 hour (AID 1224872); conditions: RealTime-Glo luminescence; series mostly up to 76.8 µM; further: top concentration of the series differs between compounds; nearly all actives have a fitted effect of over 50% in size
Method in brief: (§3)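 Viability tracked continuously by luminescence as live cells reduce a prosubstrate for NanoLuc; HEK293 cells preincubated 5 h, compound-treated at 37 C, and read at 0, 8, 16, 24, 32 and 40 h.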

[4] = qHTS RealTime-Glo MT Cell Viability Assay in HepG2 cells - 8 hour (AID 1224873); conditions: RealTime-Glo luminescence; series mostly up to 76.8 µM; further: nearly all actives have a fitted effect of over 55% in size
Method in brief: as §1

[5] = qHTS RealTime-Glo MT Cell Viability Assay in HEK293 cells - 40 hour (AID 1224874); conditions: RealTime-Glo luminescence; max response: hits give low values; further: nearly all actives have a fitted effect of over 50% in size
Method in brief: (§4)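 Viable HEK293 cells reduce a cell-permeant prosubstrate; the product diffuses out and is consumed by NanoLuc in the medium to give light. Compounds went in after a 5 h incubation and plates were read over the treatment course.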

[6] = A CellTox Green Cytotoxicity Assay to monitor cytotoxicity in HEK293 cells - 24 hour (AID 1224875); conditions: CellTox Green fluorescence; series mostly up to 76.8 µM; further: nearly all actives have a fitted effect of over 45% in size
Method in brief: as §2

[7] = A CellTox Green Cytotoxicity Assay to monitor cytotoxicity in HepG2 cells - 16 hour (AID 1224876); conditions: CellTox Green fluorescence; series mostly up to 76.8 µM; further: nearly all actives have a fitted effect of over 45% in size
Method in brief: (§5)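 Using 1536-well format, dye-containing HepG2 suspension was seeded, allowed 5 h at 37 C/5% CO2, dosed by pintool with compounds, positive and negative controls, and imaged for fluorescence across 40 h.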

[8] = qHTS RealTime-Glo MT Cell Viability Assay in HepG2 cells - 32 hour (AID 1224877); conditions: RealTime-Glo luminescence; series mostly up to 76.8 µM; further: nearly all actives have a fitted effect of over 55% in size
Method in brief: (§6)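 Viability was tracked continuously by NanoLuc luminescence from prosubstrate reduced by living HepG2 cells, at successive time points over 40 h of compound exposure. Cells with reagent were preincubated 5 h at 37 °C before compound addition.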

[9] = A CellTox Green Cytotoxicity Assay to monitor cytotoxicity in HepG2 cells - 24 hour (AID 1224878); conditions: CellTox Green fluorescence; series mostly up to 76.8 µM; further: nearly all actives have a fitted effect of over 45% in size
Method in brief: as §5

[10] = A CellTox Green Cytotoxicity Assay to monitor cytotoxicity in HepG2 cells - 40 hour (AID 1224879); conditions: CellTox Green fluorescence; series mostly up to 76.8 µM; further: nearly all actives have a fitted effect of over 40% in size
Method in brief: as §5

[11] = qHTS RealTime-Glo MT Cell Viability Assay in HEK293 cells - 0 hour (AID 1224880); conditions: RealTime-Glo luminescence; series mostly up to 76.8 µM
Method in brief: as §4

[12] = A CellTox Green Cytotoxicity Assay to monitor cytotoxicity in HEK293 cells - 32 hour (AID 1224881); conditions: CellTox Green fluorescence; series mostly up to 35.3 µM; further: nearly all actives have a fitted effect of over 40% in size
Method in brief: as §2

[13] = A CellTox Green Cytotoxicity Assay to monitor cytotoxicity in HepG2 cells - 0 hour (AID 1224882); conditions: CellTox Green fluorescence; series mostly up to 76.8 µM; further: nearly all actives have a fitted effect of over 35% in size
Method in brief: as §5

[14] = A CellTox Green Cytotoxicity Assay to monitor cytotoxicity in HepG2 cells - 32 hour (AID 1224883); conditions: CellTox Green fluorescence; series mostly up to 76.8 µM; further: nearly all actives have a fitted effect of over 50% in size
Method in brief: as §5

[15] = A CellTox Green Cytotoxicity Assay to monitor cytotoxicity in HEK293 cells - 8 hour (AID 1224884); conditions: CellTox Green fluorescence; series mostly up to 76.8 µM; further: nearly all actives have a fitted effect of over 35% in size
Method in brief: as §2

[16] = qHTS RealTime-Glo MT Cell Viability Assay in HepG2 cells - 16 hour (AID 1224885); conditions: RealTime-Glo luminescence; series mostly up to 76.8 µM; further: nearly all actives have a fitted effect of over 50% in size
Method in brief: as §6

[17] = qHTS RealTime-Glo MT Cell Viability Assay in HEK293 cells - 24 hour (AID 1224886); conditions: RealTime-Glo luminescence; series mostly up to 76.8 µM
Method in brief: as §3

[18] = A CellTox Green Cytotoxicity Assay to monitor cytotoxicity in HEK293 cells - 16 hour (AID 1224888); conditions: CellTox Green fluorescence; series mostly up to 76.8 µM; further: nearly all actives have a fitted effect of over 35% in size
Method in brief: as §2

[19] = qHTS RealTime-Glo MT Cell Viability Assay in HepG2 cells - 0 hour (AID 1224889); conditions: RealTime-Glo luminescence; series mostly up to 76.8 µM; further: nearly all actives have a fitted effect of over 50% in size
Method in brief: as §6

[20] = qHTS RealTime-Glo MT Cell Viability Assay in HEK293 cells - 8 hour (AID 1224887); conditions: RealTime-Glo luminescence; series mostly up to 76.8 µM
Method in brief: as §4
On the % scale 0 is the no-effect control and ±100 the full control effect.

O=C1OC(=O)C2CCCCC12 (stereo not drawn)
inactive: Potency [1] | Potency [2] | Potency [3] | Potency [4] | max response [5] 1.13% | Potency [6] | Potency [7] | Potency [8] | Potency [9] | Potency [10] | Potency [11] | Potency [12] | Potency [13] | Potency [14] | Potency [15] | Potency [16] | Potency [17] | Potency [18] | Potency [19]

Cn1c(N)c(N=O)c(=O)n(C)c1=O
inactive: Potency [1] | Potency [2] | Potency [3] | Potency [4] | max response [5] 4.01% | Potency [6] | Potency [7] | Potency [8] | Potency [9] | Potency [10] | Potency [11] | Potency [12] | Potency [14] | Potency [15] | Potency [16] | Potency [17] | Potency [20] | Potency [18] | Potency [19]

CN1CCCC1
inactive: Potency [1] | Potency [2] | Potency [3] | Potency [4] | max response [5] 1.57% | Potency [6] | Potency [7] | Potency [8] | Potency [9] | Potency [10] | Potency [11] | Potency [12] | Potency [13] | Potency [14] | Potency [16] | Potency [17] | Potency [18] | Potency [19]

CC(C)c1cc2c(cc1S(=O)(=O)O)[C@@]1(C)CCC[C@@](C)(C(=O)O)[C@@H]1CC2
inactive: Potency [1] | Potency [2] | Potency [3] | Potency [4] | max response [5] 1.39% | Potency [6] | Potency [7] | Potency [8] | Potency [9] | Potency [10] | Potency [11] | Potency [12] | Potency [13] | Potency [14] | Potency [15] | Potency [16] | Potency [17] | Potency [18] | Potency [19]

OCCOc1ccc(OCCO)cc1
inactive: Potency [1] | Potency [2] | Potency [3] | Potency [4] | max response [5] 19.3% | Potency [6] | Potency [7] | Potency [8] | Potency [9] | Potency [10] | Potency [11] | Potency [12] | Potency [14] | Potency [15] | Potency [16] | Potency [17] | Potency [20] | Potency [18] | Potency [19]

CC1(C)C(O)C(C)(C)C1O (stereo not drawn)
inactive: Potency [1] | Potency [2] | Potency [3] | Potency [4] | max response [5] 0.527% | Potency [6] | Potency [7] | Potency [8] | Potency [9] | Potency [10] | Potency [11] | Potency [12] | Potency [13] | Potency [14] | Potency [15] | Potency [16] | Potency [17] | Potency [18] | Potency [19]

Nc1c2c(nc3ccccc13)CCCC2O (stereo not drawn)
inactive: Potency [1] | Potency [2] | Potency [3] | Potency [4] | max response [5] 24.6% | Potency [6] | Potency [7] | Potency [8] | Potency [9] | Potency [10] | Potency [11] | Potency [12] | Potency [13] | Potency [14] | Potency [15] | Potency [16] | Potency [17] | Potency [18] | Potency [19]

CCN(CC)CCOCCOC(=O)C1(c2ccccc2)CCCC1
inactive: Potency [1] | Potency [2] | Potency [3] | Potency [4] | max response [5] -9.14% | Potency [6] | Potency [7] | Potency [8] | Potency [9] | Potency [10] | Potency [11] | Potency [12] | Potency [14] | Potency [15] | Potency [16] | Potency [17] | Potency [20] | Potency [18] | Potency [19]

Cc1c(O)cccc1O
inactive: Potency [1] | Potency [2] | Potency [3] | Potency [4] | max response [5] 1.57% | Potency [6] | Potency [7] | Potency [8] | Potency [9] | Potency [10] | Potency [11] | Potency [12] | Potency [13] | Potency [14] | Potency [15] | Potency [16] | Potency [17] | Potency [19]

O=C1CCCC(=O)C1
inactive: Potency [1] | Potency [2] | Potency [3] | Potency [4] | max response [5] 1.44% | Potency [6] | Potency [7] | Potency [8] | Potency [9] | Potency [10] | Potency [11] | Potency [12] | Potency [13] | Potency [14] | Potency [15] | Potency [16] | Potency [17] | Potency [20] | Potency [19]

c1cnc(N2CCN(Cc3ccc4c(c3)OCO4)CC2)nc1
inactive: Potency [1] | Potency [2] | Potency [3] | Potency [4] | max response [5] -13% | Potency [6] | Potency [7] | Potency [8] | Potency [9] | Potency [10] | Potency [11] | Potency [12] | Potency [13] | Potency [14] | Potency [15] | Potency [16] | Potency [17] | Potency [20] | Potency [19]

CC(C)OC(=O)c1ccccc1
inactive: Potency [1] | Potency [2] | Potency [3] | Potency [4] | max response [5] 0.492% | Potency [6] | Potency [7] | Potency [8] | Potency [9] | Potency [10] | Potency [11] | Potency [12] | Potency [14] | Potency [15] | Potency [16] | Potency [17] | Potency [20] | Potency [18] | Potency [19]

Cc1cc2c(cc1S(N)(=O)=O)S(=O)(=O)CCC2
inactive: Potency [1] | Potency [2] | Potency [3] | Potency [4] | max response [5] 2.68% | Potency [6] | Potency [7] | Potency [8] | Potency [9] | Potency [10] | Potency [11] | Potency [12] | Potency [13] | Potency [14] | Potency [15] | Potency [16] | Potency [17] | Potency [19]

NCCCNCCSP(=O)(O)O
inactive: activity change, negative = cytotoxic [1] 0.256% [at 6.97 µM] | cytotoxicity increase [2] -10.4% [at 6.97 µM] | activity change, negative = cytotoxicity [3] 0.443% [at 6.97 µM] | viability change, negative = cytotoxic [4] 0.144% [at 6.97 µM] | max response [5] 3.52% | activity change [6] -8.68% [at 6.97 µM, hits give high values] | cytotoxicity increase [7] -2.65% [at 6.97 µM] | activity change, negative = cytotoxic [8] 1.78% [at 6.97 µM] | cytotoxicity [9] -8.81% [at 6.97 µM] | cytotoxicity increase [10] -11.2% [at 6.97 µM] | activity change, negative = cytotoxicity [11] -1.72% [at 6.97 µM] | cytotoxicity increase [12] -9.01% [at 6.97 µM] | cytotoxicity [13] 1.75% [at 6.97 µM] | cytotoxicity increase [14] -8.01% [at 6.97 µM] | cytotoxicity increase [15] 3.38% [at 6.97 µM] | activity change, negative = cytotoxic [16] 0.263% [at 6.97 µM] | activity change, negative = cytotoxicity [17] 4.08% [at 6.97 µM] | activity change [18] -4.83% [at 6.97 µM, hits give high values] | activity change, negative = cytotoxicity [19] -0.885% [at 6.97 µM]

Source: PubChem BioAssay (Tox21)
